In the library only some 8% were active in any assay of this set; here they are far more common.
KB-V1 MDR tox = qHTS assay for MDR1-selective chemotherapeutics: Primary screen using the drug-selected MDR subline cells KB-V1; hit rate 3.4% among 400,000; Potency, µM (top dose mostly 46.1 µM), actives largely listed as cytotoxic; KB-V1 MDR cells viability, CellTiter-Glo, 72 h; note: % is set by controls: 0 for no effect and ±100 for the full control effect; nearly all actives have a fitted effect of over 60% in size
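Potencies derive from concentration-effect curves fitted to normalized luminescence (CellTiter-Glo) of KB-V1 cells treated for 72 h at 37 degrees C in phenol-red-free DMEM containing 10% FBS.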
SW480 rerep = A quantitative high throughput screen for small molecules that induce DNA re-replication in SW480 colon adenocarcinoma cells. SW480 DNA re-replication, Hoechst DNA content imaging, 48 h. Potency, µM (series often up to 46.1 µM), inactives show at the top dose re-replication activation, usual class: activators. hit rate 1.8% among 340,000. AID 624297, 2012; note: % of control where 0% means no effect; nearly all actives have a fitted effect of over 55% in size
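SW480 cells exposed to compounds for 48 hr at 37 C, 5% CO2, then Hoechst-stained 40 min. Nuclear DNA content imaged by fluorescence scanning (405 nm excitation, 500-530 nm emission); re-replication scored as increased high-intensity nuclei.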
KB-3-1 cytotox = qHTS assay for MDR1-selective chemotherapeutics: Primary screen using the parental adenocarcinoma cell KB-3-1 | KB-3-1 viability, CellTiter-Glo ATP luminescence, 72 h | Potency, µM (series often up to 46.1 µM), most hits filed as cytotoxic | hit rate 1.4% among 400,000; note: % is set by controls: 0 for no effect and ±100 for the full control effect; nearly all actives have a fitted effect of over 60% in size
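Parental KB-3-1 viability, qHTS format: 72 h compound exposure, 37 °C; CellTiter-Glo; media-only wells and DMSO plates as controls; concentration-effect fits on corrected data.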
HT1080-NT tox = qHTS for induction of synthetic lethality in tumor cells producing 2HG: qHTS for the HT-1080-NT fibrosarcoma cell line. Potency, µM (titrated, usually from 46.1 µM), without a hit: at the top dose activity, negative = less viability, hits mostly cytotoxic. HT-1080-NT fibrosarcoma viability, CellTiter-Glo ATP luminescence, 48 h. hit rate 1.6% among 360,000;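 note: NT is the 2HG producing partner of a matched IDH1 knockdown line; 0% = DMSO-treated cells and -100% = media-only wells without cells; nearly all actives have a fitted effect of over 55% in size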
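750 cells/well, RPMI + 5% FBS; 2 h settle, compound pin-transfer, 48 h at 37 degrees C. CellTiter-Glo 10 min RT, luminescence. Normalized to DMSO and media-only wells.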
HT1080 IDH1KD tx = qHTS for induction of synthetic lethality in tumor cells producing 2HG: qHTS for the HT-1080-IDH1KD cell line. HT-1080 IDH1 knockdown viability, ATP luminescence, 48 h. Potency, µM (series often up to 46.1 µM), for the others: top-dose activity, negative = toxicity, actives largely listed as cytotoxic. hit rate 2% among 360,000. AID 686971, 2013;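 note: 0% = DMSO wells and -100% = cell-free medium wells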
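HT-1080-IDH1KD cells (IDH1 knocked down), 750/well in RPMI with 5% FBS, treated with compound 48 h at 37 degrees C. Viability by CellTiter-Glo luminescence, normalised to DMSO and no-cell wells; concentration-response curves classed.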
MCF10A rerep = A quantitative high throughput screen for small molecules that induce DNA re-replication in MCF 10a normal breast cells. MCF 10A DNA re-replication, Hoechst nuclear intensity, 48 h. Potency, µM (titrated, usually from 46.1 µM), without a hit: at the top dose activity, positive = re-replication, hits mostly activators. hit rate 2.9% among 350,000. AID 624296, 2012; note: % of control where 0% means no effect; nearly all actives have a fitted effect of over 50% in size
Active calls of the source: *; i = inactive; ? = inconclusive; . = no result shown; [ ] = dose if it differs, or a comment. Calls come from the whole dose curve; as a rule, active = well fitted curve in the direction sought with a large enough effect; inconclusive = small, poorly fitted or top-dose-only effect, or another doubt; inactive = no such curve, though single readings can be large; an effect the other way counts as inactive or inconclusive. Potency is the fitted concentration of half-maximal effect.

SMILES	KB-V1 MDR tox	SW480 rerep	KB-3-1 cytotox	HT1080-NT tox	HT1080 IDH1KD tx	MCF10A rerep
FC(F)(F)c1cc(Cl)c2nc(-c3ccccc3)c(Cc3ccsc3)n2c1	i	.	?	-1%	-8%	.
Cc1noc(C)c1S(=O)(=O)Nc1ccc(C(C)C)cc1	i	?	i	-7%	0%	23µM*
CCCCCCCCCCCCCCCCn1cc[n+](CC(C)=O)c1	i	-35%	8.2µM*	?	-16%	15µM*
O=C(O)c1ccc(/C=C/C(=O)c2ccc3c(c2)OCCCO3)cc1	?	21µM*	?	?	?	?
Cc1ccc(Nc2c(-c3ccc(N4CCOCC4)cc3)nc3ncccn23)cc1C	i	23µM*	i	0%	6%	?
Cc1cccc(C(=O)N[C@H](C(=O)Nc2nc3ccccc3[nH]2)C(C)C)c1	?	5.8µM*	5.2µM*	5.8µM*	5.8µM*	5.8µM*
CS(=O)(=O)N(CC(=O)N1CCN(c2ccccc2F)CC1)C1CCCCC1	?	21%	i	-1%	-1%	10%
COc1cc(CNc2ccc(O)cc2)cc(Br)c1OCc1ccccc1	i	?	i	?	-21%	23µM*
Cc1cc(C)c(C(=O)COC(=O)c2cccc(S(=O)(=O)NCc3ccccc3)c2)cc1C	18µM*	8%	i	-10%	-2%	13%
N#CC1C(=N)Cc2ccccc2-c2ccccc21 (stereo unspecified)	15µM*	16µM*	?	12µM*	16µM*	?
CC(=O)Nc1ccc(NC(=O)Cn2cnc3c(nnn3Cc3ccc(F)cc3)c2=O)cc1	i	3%	i	-13%	-4%	11%
COc1ccc(CCN2C(=O)c3cccnc3C2=O)cc1OC	i	-1%	i	9%	11%	-5%
CCc1nnc(NS(=O)(=O)c2ccc(NC(=S)NC(=O)c3ccc(OC)cc3)cc2)s1	?	-42%	i	0%	-14%	0%
COc1ccc(OC)c(NC(=O)CNC(=O)Cn2c(C)cc3ccccc3c2=O)c1	i	4%	i	5%	3%	0%
CC(=O)c1c(C)[nH]c(C(=O)OCC(=O)NCc2ccc(Cl)cc2)c1C	i	-39%	?	-8%[9.24 µM]	?	?
O=C(CC1C(=O)NCCN1C(=O)c1ccc(F)cc1)OCc1ccccc1 (stereo unspecified)	i	-8%	i	3%	0%	-7%
